The list is not random: actives were taken first. Their share in the collection is about 2.2%.
APP 5UTR inh: APP translation inhibition. inhibition, % at 2 µM. SH-SY5Y APP 5'UTR-luciferase reporter, luminescence. hit rate 0.82% among 190,000. AID 1285;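 active = inhibition above a set limit, derived from the sample mean plus 3 SD, cut at about 45% in these data; inconclusive = one replicate passes the limit while the other fails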
BaF3 parental: reduces parental Ba/F3 cell viability, JAK2V617F counter-screen | CellTiter-Glo ATP luminescence | inhibition, % at 5.6 µM | AID 1486 | hit rate 1.1% among 220,000;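 active = inhibition above a per-campaign cutoff, the mean inhibition of all tested compounds plus 3 SD, cut at about 27% in these data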;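 note: 0% = DMSO wells and 100% = JAK Inhibitor I control wells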
Ba/F3 V617F tox: loss of viability in JAK2V617F-driven Ba/F3 cells | Ba/F3 EpoR-JAK2V617F viability, ATP luminescence | hit rate 1.1% among 220,000 | inhibition, % at 5.6 µM;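 active = inhibition above the campaign mean plus 3 SD over all tested compounds, cut at about 24% in these data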;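 note: cytokine-independent growth of Ba/F3 cells driven by EpoR plus mutant JAK2; 0% = DMSO-treated cells and 100% = JAK inhibitor I control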
aSyn UTR inh: MLPCN primary screen, SNCA 5' untranslated region; alpha-synuclein 5'UTR reporter, inhibitor activity; inhibition, % (tested at 7.5 µM); hit rate 0.82% among 300,000; AID 1813; in the data active = inhibition above about 60%; inconclusive = no clear call, values can overlap the other calls;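 note: H4 neuroglioblastoma cells stably carrying SNCA 5'UTR luciferase fusion; 0% = DMSO wells and 100% = positive control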
IEC-6 tox-1: IEC-6 cytotoxicity, counter-screen for KLF5 inhibitors; inhibition, % at 5 µM; hit rate 0.78% among 290,000; AID 1825; luminescence viability; in the data active = inhibition above about 22%;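 note: 0% = plate median of test compound wells and 100% = cytotoxic reference compound wells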
KLF5 inh: inhibitors of KLF5 expression; DLD-1 KLF5 promoter-luciferase reporter, luminescence; inhibition, % at 5 µM; hit rate 0.23% among 290,000; AID 1700;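 active = inhibition above a per-plate limit of that plate's mean compound inhibition plus 3 SD, cut at about 60% in these data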;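 note: 0% = DMSO wells and 100% = LY294002 at 200 µM; higher means less KLF5 promoter-driven luciferase light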
KLF5 inh confirm: confirmation of KLF5 inhibitors. inhibition, % at 4 µM. shares compounds with KLF5 inh. DLD-1 KLF5 promoter firefly luciferase reporter, luminescence. hit rate 79% among 610;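 active = inhibition above a set limit taken from the earlier primary screen, cut at about 63% in these data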;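 note: 0% = DMSO wells and 100% = LY294002 at 200 µM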
IEC-6 tox-2: counter-screen for KLF5 inhibitors: cytotoxicity in rat IEC-6 cells; shares compounds with KLF5 inh; IEC-6 rat intestinal cells, viability luminescence; inhibition, % at 4 µM; hit rate 56% among 610; AID 1905; in the data active = inhibition above about 23%;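 note: cells exposed to compounds for 48 hours before viability read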
An asterisk follows results filed as active; ? = inconclusive; nt = no result shown.

SMILES	APP 5UTR inh	BaF3 parental	Ba/F3 V617F tox	aSyn UTR inh	IEC-6 tox-1	KLF5 inh	KLF5 inh confirm	IEC-6 tox-2
CCOC(=O)c1c(-c2ccc(F)cc2)csc1NC(=O)c1c(-c2ccccc2)noc1C	-7	8	-3	54	-9	-36	nt	nt
N/C(=N\OC(=O)c1ccc(Cl)cc1Cl)c1ccccn1	-32	22	14	89*	14	95*	46	3
COC(=O)c1c(N)sc(C(=O)NCCc2ccccc2)c1C	nt	nt	nt	105*	2	93*	85*	-2
O=C(O)c1ccc(N/N=C/c2c(F)cccc2Cl)cc1	nt	nt	nt	-2	-1	66*	55	0
Cc1ccc(Nc2cc(C(=O)NCCCN3CCOCC3)c3ccccc3n2)cc1C	nt	nt	nt	-48	7	-50	nt	nt
COc1ccc(CC(=O)Nc2ccc(OC)nc2)cc1	-2	5	-3	4	-4	-14	nt	nt
Cc1cc(C(=O)Nc2ccc(Cl)cc2)c(C)n1-c1ccccc1	nt	-1	-3	87*	4	74*	87*	-12
COC(=O)c1cc(OC)c(OC)cc1NC(=S)N1CCN(C/C=C/c2ccccc2)CC1	15	5	-4	17	0	-6	nt	nt
Oc1cccc(C(Nc2nccs2)c2ccc3cccnc3c2O)c1 (configuration not stated)	73*	65*	68*	132*	48*	74*	92*	63*
Cc1nn(-c2nc3ccccc3[nH]2)c(=O)c2ccccc12	74*	87*	83*	115*	85*	110*	105*	63*
O=C1CN(C(=O)c2ccccc2)c2ccccc2N1	-11	2	1	19	11	-18	nt	nt
Cc1cc(C(=O)COC(=O)c2ccccc2O)c(C)n1Cc1cccs1	-8	2	-3	93*	-3	81*	78*	-10
COc1ccccc1-c1nnc(NC(=O)c2ccc(S(=O)(=O)N(C)C)cc2)o1	-2	0	1	45	4	-36	nt	nt
COc1cc(/C=N\NC(=O)c2c(C)nc3cc(C)ccn23)ccc1O	6	2	3	15	4	3	nt	nt
COc1ccc(C(=O)NN(C)c2nc(C(F)(F)F)nc3ccccc23)cc1	95*	95*	96*	33	96*	82*	96*	81*
CN(C)c1ccc(/C=N/Nc2cccc(C(=O)O)c2)cc1	nt	nt	nt	77*	0	75*	109*	11
Cc1ccc(NC(=O)c2cc(C)n(-c3cccc(C)c3)c2C)cc1	-63	-1	1	-62	-5	78*	89*	-1
COc1cccc(Cn2c(NCc3ccccn3)nc3c2c(=O)n(C)c(=O)n3C)c1	-20	1	1	nt	2	-12	nt	nt
Oc1c(CN2CCN(c3ccccc3)CC2)cc(Br)c2cccnc12	nt	12	20	85*	13	52	57	15
CC(C)(C)c1ccc(/C=N/Nc2ccc(C(=O)O)cc2)cc1	-55	1	6	13	24*	66*	94*	34*
C[C@@H]1C=CC(=O)O[C@@H]1c1ccc(C(F)(F)F)cc1	nt	nt	nt	-60	6	62*	38	14
COc1ccc(C(=O)CCC(=O)N2CCN(c3cccc(Cl)c3)CC2)cc1	nt	nt	nt	1	2	-8	nt	nt
O=C(NCc1ccccn1)C1CCN(C(=O)c2cc3sccc3n2Cc2ccc(F)cc2)CC1	1	7	3	30	4	-8	nt	nt
COc1ccc(F)cc1CSc1nnnn1-c1ccc(O)cc1	nt	nt	nt	11	-1	9	nt	nt
O=C1C(=O)N(c2nccs2)C(c2ccccc2)/C1=C(\O)c1ccc2c(c1)OCCO2 (configuration not stated)	nt	nt	nt	56	-2	74*	54	8
SMILES	APP 5UTR inh	BaF3 parental	Ba/F3 V617F tox	aSyn UTR inh	IEC-6 tox-1	KLF5 inh	KLF5 inh confirm	IEC-6 tox-2
COc1ccc(N(CC(=O)NC2CCCCC2)C(=O)CNC(=O)c2cccs2)cc1	nt	nt	nt	5	-9	-23	nt	nt
Cc1cc(C)cc(NC(=S)N2CCN(CCO)CC2)c1	10	2	-2	15	-4	-12	nt	nt
O=c1cc(CN2CCOCC2)c2cc(Cl)c(O)cc2o1	nt	nt	nt	8	-7	-11	nt	nt
CN1CCN(c2ccc(-c3ccc4ccccc4n3)cc2)CC1	51*	11	14	112*	8	99*	104*	-6
Cc1ccc(C(=O)O/N=C(\N)c2ccccn2)c(Cl)c1	nt	nt	nt	108*	3	96*	75*	8
Cc1ccc(NC(=O)CCC(=O)NNC(=S)Nc2ccccc2)c(C)c1	-21	4	-2	10	3	1	nt	nt
Cc1nnc(SCc2cc(=O)[nH]c(/N=C(\N)Nc3ccccc3)n2)s1	nt	2	-4	4	1	-25	nt	nt
N#Cc1ccccc1NC(=O)CNc1ccccc1N1CCCCC1	2	3	-3	-3	2	-8	nt	nt
O=C(C1CCCO1)N1CCN(C(=S)Nc2ccccc2)CC1 (configuration not stated)	8	1	-6	29	8	-8	nt	nt
CCN(CC)S(=O)(=O)c1cc(OC)ccc1N=Nc1ccc(O)c2ncccc12	nt	nt	nt	?	7	87*	87*	4
CCOC(=O)c1sc(NS(=O)(=O)c2ccccc2)nc1C	-2	1	1	12	0	-19	nt	nt
Oc1c(C(c2cccs2)N2CCN(c3ccccc3)CC2)ccc2cccnc12 (configuration not stated)	59*	83*	98*	nt	0	69*	-20	-6
CC(=O)Nc1ccc(S(=O)(=O)N[C@@H](C)C(=O)Nc2ccc(N3CCOCC3)cc2)cc1	0	1	2	3	7	-17	nt	nt
O=C(NC(=O)c1ccccc1)Nc1ccccn1	nt	nt	nt	64*	13	84*	66*	33*
COc1ccc(-n2nc(C(=O)NCC(=O)N3CCCCC3)c3ccccc3c2=O)c(OC)c1	nt	nt	nt	-31	11	-23	nt	nt
CCOc1ccc(N=Nc2ccc(O)c3ncccc23)cc1	nt	nt	nt	18	14	65*	19	-1
CC(C)Cn1c([N+](=O)[O-])nc2c1c(=O)[nH]c(=O)n2C	nt	-2	-2	-20	-3	-6	nt	nt
CC(C)(C)c1ccccc1NC(=S)NC1CCCC1	nt	nt	nt	-3	9	-10	nt	nt
CCCCC#Cc1ccc2c(c1)COc1c3ccccc3nn1-2	nt	nt	nt	-53	nt	nt	nt	nt
COc1cccc2c1C(CO)N1C(C#N)C3CC(C(=O)O)C(C1C2)N3C (configuration not stated)	nt	95*	94*	nt	100*	110*	109*	100*
O=C(O)c1ccc(COc2ccccc2Cl)cc1	-10	-1	-4	-15	-3	-24	nt	nt
CC(=O)N1CCN(c2ccc(NC(=O)c3ccc4c(c3)OCO4)cc2)CC1	8	2	-3	6	-1	-13	nt	nt
